The values that follow are results of earlier work, collected in PubChem BioAssay AID977610.

Broadly, the Ki is the dissociation constant of the complex between target and ligand, obtained from inhibition or displacement.

The data set can be described thus: PubChem AID 977610. To be noted: PDB protein-ligand complexes, literature Ki.

Molecules are shown by their SMILES. Out of some 3,600 compounds screened, about 3,600 (100%) were called active. No cut-off is given here; in the data, nearly all actives have Ki up to about 18000 µM. So high a share suggests a set chosen from earlier hits. Some of the results follow. Numbered stars: 1 amine (or outer) side, 2 acyl side, 3 side chain; on linkers, the order of the positions; unused ones are H or OH. Starred links: 1 amine or outer side, 2 acyl side, 3 side chain; linkers in the order of their positions; H or OH if unused. Positions of bridges follow the written chain, without caps; N, C: chain ends. Bridge positions count the residues as written; N and C are the ends. Where a SMILES comes first, the peptide text is derived from it. Square brackets hold non-standard residues; d marks the D form. Residues, ends and D or L forms follow the SMILES beside them. Peptide text beside a SMILES is read from it. [ ]: non-standard residue; d: D form. The star is where a group is joined. X2 = CC[C@H](C)[C@H](N[*:1])c1cnnn1[C@@H](C)C(=O)[*:2]; X1 = C(CS[*:2])CN(CCCS[*:3])[*:1]; Orn(CH(NH2)2) = NC(N)NCCC[C@H](N)C(=O)O; Cbz = O=C(OCc1ccccc1)*; Dap = NC[C@H](N)C(=O)O; Nlys = NCCCCNCC(=O)O

For `CC(C)(C)C(=O)N[C@@H](C(=O)NO)c1ccc(-n2cccn2)cc1`, for the setting “protein: M1 family aminopeptidase A-M1, PDB entry 4r5v”, the Ki is 0.7 µM (active). Regarding `CCOC(=O)c1cc(C#N)c(N2CCC(C(=O)NS(=O)(=O)Cc3ccccc3)CC2)nc1C`, the Ki (protein: P2Y12R, PDB entry 4ntj) is 0.0439 µM (active). For the compound `CC(C[P+](O)(O)O)C(=O)O` (stereo not drawn), under “protein: PHOSPHO-2-DEHYDRO-3-DEOXYHEPTONATE ALDOLASE DAH7PS, PDB entry 4uma”, the Ki was 3.9 µM (active). With `CC(C)C[C@H](NC(=O)OCc1ccccc1)C(=O)N[C@@H](Cc1ccccc1)C(=O)N[C@H](C=O)CCC(=O)N(C)C` (Cbz-Leu-Phe-Glu(NMe2)-aldehyde), the Ki (protein: Genome polyprotein, PDB entry 4imz) was 0.12 µM (active). With `CC(=O)NC[C@@H](C=O)NC(=O)[C@H](Cc1ccccc1)NC(=O)[C@H](CC(C)C)NC(=O)OCc1ccccc1` (Cbz-Leu-Phe-[Dap](Ac)-aldehyde), the Ki (protein: 3C-like protease, PDB entry 4imq) was 1.5 µM (active). As to `CC(C)C[C@H](NC(=O)[C@H](C)NC(=O)OCc1ccccc1)C(=O)N[C@@H](CCC(=O)N(C)C)C(=O)O` (Cbz-Ala-Leu-Glu(NMe2)-OH), under “protein: Genome polyprotein, PDB entry 4inh”, the Ki was 0.56 µM (active). As to `COc1cc([C@@H]2Nc3ccc(C(N)N)cc3[C@H]3c4ccccc4C[C@H]32)c(-c2ccc(C(=O)O)cc2)cc1O`, the Ki (protein: Factor VII, PDB entry 4ish) is 0.0019 µM (active). As for `CC(=O)N[C@H]1CNC[C@H](O)[C@@H](O)[C@@H]1O`, where the note is “protein: Beta-hexosaminidase 1, PDB entry 4mss”, the Ki was 0.4 µM (active).

Consider `COc1cc2c(c(OC)c1OC)-c1ccc(OC)c(=O)cc1[C@@H](NC(C)=O)CC2`, for which the inhibition constant (Ki) (protein: Tubulin, PDB entry 4o2b) was 1.8 µM (active). For `CC[C@H](C)[C@@H]1NC(=O)[C@@H]2CCCN2C(=O)[C@@H]2CCCN2C(=O)[C@H]([C@@H](C)CC)NC(=O)[C@H](CO)NC(=O)CN(CCCCN)C(=O)[C@H]([C@@H](C)O)NC(=O)[C@@H](NC(=O)[C@H](CCCNC(N)N)NC(=O)CN)CSSC[C@@H](C(=O)N[C@@H](Cc2ccccc2)C(=O)O)NC1=O` (H-G[Orn(CH(NH2)2)]CT[Nlys]SIPPICF-OH; disulfide 3-11), the inhibition constant (Ki) (protein: Cationic trypsin, PDB entry 4hgc) is 0.0001 µM (active). For `CC[C@H](C)[C@@H]1NC(=O)[C@H](C)n2cc(nn2)[C@@H]2CCCN2C(=O)[C@H]([C@@H](C)CC)NC(=O)[C@H](CO)NC(=O)[C@H](CCCCN)NC(=O)[C@H]([C@@H](C)O)NC(=O)[C@@H](NC(=O)[C@H](CCCNC(N)N)NC(=O)CN)CSSC[C@@H](C(=O)N[C@@H](Cc2ccccc2)C(=O)O)NC1=O` (H-G[Orn(CH(NH2)2)]CTKSI[X1]ICF-OH; disulfide 3-10), the Ki (protein: bovine CATIONIC TRYPSIN, PDB entry 4abi) is 0.0063 µM (active). Take `NCCCC[C@@H]1NC(=O)[C@H](CCC(N)=O)NC(=O)[C@H](Cc2ccc(O)cc2)NC(=O)[C@@H](NC(=O)[C@H](Cc2cccc3ccccc23)NC(=O)[C@H](CCCNC(N)N)NC(=O)[C@@H](N)CCCNC(N)N)CSSC[C@@H](C(=O)N[C@@H](CCCNC(N)N)C(=O)NCC(=O)N2CCC[C@@H]2C(=O)O)NC(=O)[C@H](CCCNC(N)=O)NC(=O)[C@H](CCCNC(N)N)NC(=O)[C@H](Cc2ccc(O)cc2)NC(=O)[C@@H]2CCCN2C(=O)[C@H]2CCCN2C1=O`: the Ki (protein: C-X-C chemokine receptor type 4, Lysozyme Chimera(CXCR4-3), PDB entry 3oe0) was 0.0025 µM (active). Turning to `CC[C@H](C)[C@@H]1NC(=O)[C@@H]2CCCN2C(=O)[C@@H]2CCCN2C(=O)[C@H]([C@@H](C)CC)NC(=O)[C@H](CO)NC(=O)[C@H](CCCCN)NC(=O)[C@H]([C@@H](C)O)NC(=O)[C@@H]2CSSC[C@H](NC1=O)C(=O)N[C@@H](Cc1ccccc1)C(=O)N1CCC[C@H]1C(=O)N[C@@H](CC(=O)O)C(=O)NCC(=O)N[C@@H](CCCNC(N)N)C(=O)N2`, the Ki (protein: bovine ?-trypsin, PDB entry 1sfi) is 0.0001 µM (active). Take `CC[C@H](C)[C@@H]1NC(=O)[C@@H]2CCCN2C(=O)[C@H](C)n2nncc2[C@H]([C@@H](C)CC)NC(=O)[C@H](CO)NC(=O)[C@H](CCCCN)NC(=O)[C@H]([C@@H](C)O)NC(=O)[C@@H](NC(=O)[C@@H](N)CCCNC(N)N)CSSC[C@@H](C(=O)N[C@@H](Cc2ccccc2)C(=O)O)NC1=O` (H-[Orn(CH(NH2)2)]CTKS[X2]PICF-OH; disulfide 2-9): under “protein: bovine CATIONIC TRYPSIN, PDB entry 4abj”, the Ki is 0.034 µM (active). For `NC(=O)[C@H](CCC(=O)O)NC(=O)[C@H](CCC(=O)O)NC(=O)[C@H](Cc1cc(-c2ccc(-c3cccc(Cl)c3)cc2)no1)C[P+](O)(O)c1ccc(Br)cc1`, the Ki (protein: Macrophage metalloelastase (F171D mutation), PDB entry 4gql) is 0.00026 µM (active). On to `NC(=O)[C@H](CCC(=O)O)NC(=O)[C@H](CCC(=O)O)NC(=O)[C@H](Cc1cc(-c2ccccc2)no1)C[P+](O)(O)c1ccc(Br)cc1`, for which, for the setting “protein: Macrophage metalloelastase (F171D mutation), PDB entry 4gr3”, the Ki was 0.0155 µM (active). In the case of `OC[C@]1(F)OC[C@H](O)[C@@H](O)[C@@H]1O`, the Ki (protein: ALPHA-1,4-GLUCAN LYASE ISOZYME 1, PDB entry 4amw) is 28300 µM (active). In the case of `OC[C@@]1(F)OC[C@H](O)[C@@H](O)[C@@H]1O`, the Ki (protein: ALPHA-1,4-GLUCAN LYASE ISOZYME 1, PDB entry 4amx) was 6500 µM (active). With `NC1NN=C(S(N)(=O)=O)S1` (stereo not drawn), the Ki (protein: human carbonic anhydrase II, PDB entry 2hnc) is 0.06 µM (active). On to `C[C@@H]1C[C@H]2[C@@H]3CCC4=CC(=O)C=C[C@]4(C)[C@@]3(Cl)[C@@H](O)C[C@]2(C)[C@@]1(OC(=O)c1ccco1)C(O)CCl` (stereo partly drawn), for which the Ki (protein: Glucocorticoid receptor GR LBD, PDB entry 4p6w) was 0.0007 µM (active).

For the compound `Nc1[nH]c(N)c2ccccc12`, under “protein: PDE10A2, PDB entry 4llj”, the Ki was 380 µM (active). Regarding `CNC(=O)CN[C@@H](C(=O)N1CC[C@H]1C(=O)NCc1ccc(C(N)N)cc1)C1CCCCC1`, the Ki (protein: THROMBIN, PDB entry 4ban) was 0.00243 µM (active). On to `CCNC(=O)CN[C@@H](C(=O)N1CC[C@H]1C(=O)NCc1ccc(C(N)N)cc1)C1CCCCC1`, for which the Ki (protein: THROMBIN, PDB entry 4baq) was 0.00098 µM (active). Take `CCCNC(=O)CN[C@@H](C(=O)N1CC[C@H]1C(=O)NCc1ccc(C(N)N)cc1)C1CCCCC1`: for the setting “protein: THROMBIN, PDB entry 4bak”, the Ki was 0.00122 µM (active). Turning to `CC[C@H](C)[C@H](NC(C)=O)C(=O)N[C@@H](Cc1ccc(O)cc1)C(=O)N[C@@H](Cc1ccc(O)cc1)[P+](O)(O)O`, the Ki (protein: Human angiotenisn converting enzyme N-domain, PDB entry 4bzs) is 0.075 µM (active). `O=C(N[C@@H](Cc1ccccc1)[P+](O)(O)C[C@@H](Cc1cc(-c2ccccc2)no1)C(=O)N[C@@H](Cc1ccc(O)cc1)C(=O)O)OCc1ccccc1`: the Ki by setting is: (protein: ANGIOTENSIN-CONVERTING ENZYME N-DOMAIN, PDB entry 4ca6) 0.18 µM (active); (protein: ANGIOTENSIN-CONVERTING ENZYME, PDB entry 4ca5) 0.00041 µM (active); (protein: ANGIOTENSIN-CONVERTING ENZYME, PDB entry 4ca7) 0.044 µM (active). `O=C(N[C@@H](Cc1ccccc1)[P+](O)(O)C[C@H](Cc1cc(-c2ccccc2)no1)C(=O)N[C@@H](Cc1ccc(O)cc1)C(=O)O)OCc1ccccc1`: where the note is “protein: ANGIOTENSIN-CONVERTING ENZYME, PDB entry 4ca8”, the Ki was 0.21 µM (active). For `CC(C)C[C@H](NC(=O)[C@@H]1CSS[C@H]2CSSC[C@H](NC(=O)CNC(=O)[C@H](CCCN=C(N)N)NC(=O)CNC(=O)[C@H](CC(C)C)NC(=O)[C@H](C)NC(=O)[C@@H](NC(=O)CN)C2)C(=O)N[C@@H](CCC(=O)O)C(=O)N[C@@H](CC(N)=O)C(=O)N[C@@H](Cc2cnc[nH]2)C(=O)N[C@@H](CCCN=C(N)N)C(=O)N1)C(N)=O`, the Ki (protein: Urokinase-type plasminogen activator, PDB entry 4os4) was 13.6 µM (active). Regarding `CC(C)C[C@H](NC(=O)[C@@H]1CSS[C@@H]2CSSC[C@H](NC(=O)CNC(=O)[C@H](CCCN=C(N)N)NC(=O)CNC(=O)[C@H](CC(C)C)NC(=O)[C@H](C)NC(=O)[C@@H](NC(=O)CN)C2)C(=O)N[C@@H](CCC(=O)O)C(=O)N[C@@H](CC(N)=O)C(=O)N[C@@H](Cc2cnc[nH]2)C(=O)N[C@@H](CCCN=C(N)N)C(=O)N1)C(N)=O`, the Ki (protein: Urokinase-type plasminogen activator, PDB entry 4os1) is 2.5 µM (active). Consider `CC(C)C[C@H](NC(=O)[C@@H]1CSSC[C@H]2C[C@H](NC(=O)CN)C(=O)N[C@@H](C)C(=O)N[C@@H](CC(C)C)C(=O)NCC(=O)N[C@@H](CCCN=C(N)N)C(=O)NCC(=O)N[C@@H](CSS2)C(=O)N[C@@H](CCC(=O)O)C(=O)N[C@@H](CC(N)=O)C(=O)N[C@@H](Cc2cnc[nH]2)C(=O)N[C@@H](CCCN=C(N)N)C(=O)N1)C(N)=O`, for which, for the setting “protein: Urokinase-type plasminogen activator, PDB entry 4os5”, the Ki is 23.7 µM (active). On to `CC(C)C[C@H](NC(=O)[C@@H]1CSSCCCN2CCCSSC[C@H](NC(=O)CNC(=O)[C@H](CCCN=C(N)N)NC(=O)CNC(=O)[C@H](CC(C)C)NC(=O)[C@H](C)NC(=O)[C@@H](NC(=O)CN)CC2=O)C(=O)N[C@@H](CCC(=O)O)C(=O)N[C@@H](CC(N)=O)C(=O)N[C@@H](Cc2cnc[nH]2)C(=O)N[C@@H](CCCN=C(N)N)C(=O)N1)C(N)=O` (H-GDALGRGCENHRCL-NH2; linker 2-8-13 via X1), for which the Ki (protein: Urokinase-type plasminogen activator, PDB entry 4os7) was 24 µM (active).
